This is part of a sample that, as a whole, favours compounds with a hit. Of some 79,000 tested, about 15% had one in any assay. Calls of active or inactive are those of the source. Rule as the data show it: active = growth inhibition above about 70%; inactive = the rest.
Tests used:
[1] = NCI Yeast Anticancer Drug Screen. Data for the rad50 strain (AID 155);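 also: 0% = growth of vehicle-only cultures of the same strain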; conditions: S. cerevisiae rad50 strain growth inhibition; at 50.0 µM; stronger effect = higher value
Procedure, shortened: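 DNA repair mutant yeast, compound exposure, growth read-out; inhibition is taken relative to vehicle.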

[2] = NCI Yeast Anticancer Drug Screen. Data for the mec2-1 strain (AID 157); conditions: S. cerevisiae mec2-1 strain, at 50.0 µM, stronger effect = higher value
Procedure, shortened: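 Test agents were screened against the mec2-1 yeast strain, with defined DNA repair or cell cycle alteration. Growth was scored as inhibition against vehicle-only controls.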

[3] = NCI Yeast Anticancer Drug Screen. Data for the sgs1 mgt1 strain (AID 161);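 also: 0% = growth of cultures given vehicle only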; conditions: S. cerevisiae sgs1 mgt1 strain, at 50.0 µM, stronger effect = higher value
Procedure, shortened: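 Read-out: growth inhibition vs vehicle controls. Cells: mutant yeast strain deficient in DNA damage repair.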

[4] = NCI Yeast Anticancer Drug Screen. Data for the cln2 rad14 strain (AID 165);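 also: 0% = growth equal to vehicle treated cultures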; conditions: S. cerevisiae cln2 rad14 strain, at 50.0 µM, stronger effect = higher value
Procedure, shortened: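 Growth of compound-exposed yeast (cln2 rad14 genotype) measured and expressed as inhibition relative to vehicle.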

[5] = NCI Yeast Anticancer Drug Screen. Data for the bub3 strain (AID 167); conditions: S. cerevisiae bub3 mutant strain, at 50.0 µM, stronger effect = higher value
Procedure, shortened: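 In this screen, a yeast mutant lacking normal mitotic checkpoint function is challenged with compound. Relative growth versus vehicle gives the inhibition value.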

[6] = NCI Yeast Anticancer Drug Screen. Data for the mlh1 rad18 strain (AID 175); conditions: S. cerevisiae mlh1 rad18 strain growth inhibition; at 50.0 µM; stronger effect = higher value
Procedure, shortened: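 In this whole-cell yeast screen, a strain with altered DNA damage repair is challenged with compound, and its growth is measured against matched vehicle-treated controls.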

Measured: growth inhibition

CNC(=O)NCCCC(NC(C)=O)C(=O)NCc1ccccc1 (centres undefined)
inactive: [1] -19% | [2] -16.7% | [3] -16.2% | [4] 6.4% | [5] -12.5% | [6] 4.7%

COc1cc(C(=O)C(C=O)c2ccccc2)c([N+](=O)[O-])cc1OC (centres undefined)
inactive: [1] 14.8% | [2] 21.4% | [3] 21.5% | [4] 25.8% | [5] 43% | [6] 23.1%

Cc1ccc(NC(=O)NCc2ccncc2)cc1NC(=O)NCc1ccncc1
inactive: [1] 13% | [2] 15% | [3] 20.8% | [4] 20.2% | [5] 30.9% | [6] 24.8%

Nc1c(Cl)cc(Cl)cc1C(=O)O
inactive: [1] -5.05% | [2] -10.5% | [3] 0.35% | [4] -28.7% | [5] -11.2% | [6] -16.1%

CCCC(=O)OC1C(CO)OC(n2cc(F)c(=O)[nH]c2=O)C1F (centres undefined)
inactive: [1] -7.85% | [2] 6.4% | [3] -8.6% | [4] -15.7% | [5] 3.75% | [6] -17.8%

CCOC(=O)[C@H]1C(CC)=NOC1C (some centres undefined)
inactive: [1] 9.95% | [2] 13.2% | [3] 2.9% | [4] -27.5% | [5] 4.25% | [6] 2.4%

CCOC(=O)C1CC(=O)C=C2CCCCC21 (centres undefined)
inactive: [1] -4.05% | [2] -27.7% | [3] -7.55% | [4] 5.35% | [5] -30.1% | [6] 13.4%

O=c1ccc2ccc(OP(=O)(O)O)cc2o1
inactive: [1] -12.4% | [2] -15.1% | [3] 11.4% | [4] 14.1% | [5] -34.7% | [6] 19.6%

CC(CS)CS
inactive: [1] 6.85% | [2] -0.5% | [3] 6.95% | [4] -8.75% | [5] -0.8% | [6] 37%

CCOC(=O)c1ccccc1NC
inactive: [1] -8.65% | [2] -7.4% | [3] -12.1% | [4] -4.9% | [5] -23.4% | [6] -26.1%

O=C(O)c1ccc(O)c(Cl)c1
inactive: [1] 14.2% | [2] 5.8% | [3] -7.85% | [4] -22.2% | [5] 9.25% | [6] 25.4%

CCOC(=O)c1c(C(=O)OC)nc2n1-c1ccccc1OC2
inactive: [1] -16.2% | [2] -36.1% | [3] -14.4% | [4] -17.8% | [5] -17.4% | [6] -0.7%

CC(=O)OC1C(O)C(C)OC(OC2C(C)OC(OC(=O)[C@@H]3CC[C@@H]4[C@H](C3)OC3(C[C@@H](OC(=O)/C=C/c5ccccc5)[C@@H](C)CO3)[C@@]43CO3)C(O)C2OC(C)=O)C1O (some centres undefined)
active: [1] 91% | [2] 93.4% | [3] 92.2% | [4] 90.1% | [5] 91.1% | [6] 91.8%

COCCNC(=O)C1C(=O)C(=O)N(CCOC)C1=O (centres undefined)
inactive: [1] -17.8% | [2] -7.65% | [3] -17.2% | [4] -4.25% | [5] -19.6% | [6] -3.5%

O=C1NC(=O)C2(N1)c1ccccc1-c1ccc(Br)cc12 (centres undefined)
inactive: [1] -2.85% | [2] -8.9% | [3] -0.2% | [4] -20.4% | [5] 0.15% | [6] -2.7%

NC1C=NNC1=O (centres undefined)
inactive: [1] -11.1% | [2] -7.95% | [3] -9.5% | [4] -13.2% | [5] -10.1% | [6] -23.9%

CC1(C)OC2C(O1)[C@H]1OC(C(Cl)(Cl)Cl)=N[C@H]1C(I)[C@H]2N1C(=O)c2ccccc2C1=O (some centres undefined)
inactive: [1] 0.25% | [2] -45.9% | [3] -5.15% | [4] -52.6% | [5] -5.9% | [6] 3.55%

Cc1ccc(C(O)c2ccccc2)cc1 (centres undefined)
inactive: [1] 25.4% | [2] 6.55% | [3] 17.4% | [4] -61.6% | [5] 1.4% | [6] 9.5%

Cc1cccc(NCc2ccncc2)n1
inactive: [1] 19.2% | [2] 9.2% | [3] 26.8% | [4] 2.15% | [5] 1.85% | [6] 6.75%

O=C(O)C1CCN(Cc2oc(CO)cc(=O)c2O)C1 (centres undefined)
inactive: [1] -31.6% | [2] -19.7% | [3] -19.2% | [4] -1.4% | [5] -24.4% | [6] -2.75%

O=C(Nc1cccc2ccccc12)ON1C(=O)c2ccccc2C1=O
inactive: [1] -6.6% | [2] -39.6% | [3] -0.1% | [4] 12.5% | [5] -5.7% | [6] -2.4%

Cc1ccc([N+](=O)[O-])cc1NC(=O)N(C)Cc1ccc(Cl)cc1
inactive: [1] 5.5% | [2] 24.2% | [3] -12.2% | [4] -5.35% | [5] -5.4% | [6] -8.9%

O=S(=O)(O)c1cc(O)c2ccc3c(S(=O)(=O)O)cc(S(=O)(=O)O)c4ccc1c2c34
inactive: [1] -11.7% | [2] -23.1% | [3] -2.85% | [4] 6.8% | [5] 10.6% | [6] 3.75%

COc1cc(O)c(C(C)c2ccccc2)cc1N=O (centres undefined)
inactive: [1] -9.45% | [2] -11.6% | [3] -4.4% | [4] 4.15% | [5] 11.8% | [6] -6.15%

CC(C)(Cc1ccccc1)C(=C=C=C=C(c1ccccc1)C(C)(C)Cc1ccccc1)c1ccccc1
inactive: [1] -14.8% | [2] -3.7% | [3] -32.2% | [4] 5.9% | [5] 2.95% | [6] -15.7%

c1ccc2[nH]c3c(N=NC4=NCCN4)c4ccccc4c-3nc2c1
inactive: [1] -10.5% | [2] -56.2% | [3] 10.1% | [4] -5.85% | [5] -15.3% | [6] 12.8%

C[n+]1cccc(NC(=O)COc2ccc(Cl)c(Cl)c2)c1
inactive: [1] 15.3% | [2] 3.95% | [3] -5.4% | [4] -18% | [5] -1.75% | [6] 21.5%

COc1ccc(C(=O)/C=C/c2ccc(OCCSCCCCCCCCCCSCCOc3ccc(/C=C/C(=O)c4ccc(OC)cc4)cc3)cc2)cc1
inactive: [1] -35% | [2] -30.1% | [3] -16.6% | [4] 3.75% | [5] -20.2% | [6] -40.3%

CC1CC(C)C2=NOS3=C2C1=NO3 (centres undefined)
inactive: [1] 43.3% | [2] 16.6% | [3] 36.1% | [4] 21.4% | [5] 28.4% | [6] 22.9%

COc1cc(C(=O)C/C(CCCC(=O)Nc2ccccc2[N+](=O)[O-])=N/NC(=O)c2cc3ccccc3cc2O)ccc1O
inactive: [1] 12.9% | [2] 28.1% | [3] -9.75% | [4] 23.3% | [5] 1.4% | [6] 7.85%

O=C(O)CCc1ccc2c(c1)CC1(Cc3ccccc3C1)C2
inactive: [1] 26.1% | [2] 41.8% | [3] 61.2% | [4] 52.6% | [5] 48.1% | [6] 64%

NC(=O)C1CC2CC(Cl)C1C2 (centres undefined)
inactive: [1] -0.5% | [2] -0.1% | [3] -18.1% | [4] -45% | [5] 9.65% | [6] -22.1%

COC(=O)C(C(=O)C(=O)Nc1ccccc1C(C)=O)c1nc2ccc(Cl)cc2[nH]c1=O (centres undefined)
inactive: [1] -31.9% | [2] -16.2% | [3] -12.3% | [4] -4.45% | [5] -19.3% | [6] -14.4%

N#C/C(N)=C(\C#N)NC=NCc1ccccc1
inactive: [1] -10.8% | [2] -18.6% | [3] 20.2% | [4] 2.3% | [5] 26.3% | [6] -21.1%

CN(C)S(=O)(=O)C(C(N)=O)c1ccccc1 (centres undefined)
inactive: [1] -8.75% | [2] 10.6% | [3] 19.4% | [4] -14.9% | [5] 7.65% | [6] 10.4%

Cc1cccc(CP(Cc2cccc(C)c2)CC2(Cp3c4ccccc4c4ccccc43)COC2)c1
inactive: [1] 18% | [2] -0.8% | [3] 33.4% | [4] 26.9% | [5] 31.6% | [6] 34.5%

O=c1c(-c2ccccc2)c2oc(c1-c1ccccc1)CSCc1cccc(c1)CSC2
inactive: [1] 15% | [2] -0.1% | [3] -3.55% | [4] -28.9% | [5] -20.6% | [6] 7.8%

NC(=O)NC(=O)NCc1ccccc1
inactive: [1] -1.35% | [2] 0.35% | [3] -12.8% | [4] -7.65% | [5] 6.6% | [6] -4.9%

CCN(CC)CCCNc1ccc(-c2cc(OC)cc3cccnc23)cc1
inactive: [1] -5.95% | [2] -17.1% | [3] -0.05% | [4] -14.1% | [5] 6% | [6] 4.4%
